Compound activity as filed in PubChem BioAssay.
SNCA expr inh: inhibitors of alpha-synuclein (SNCA) gene expression. Potency, µM (top dose mostly 57.2 µM), most hits filed as inhibitors. AID 1671194. 140,000 tested, 0.17% active. HEK-293 SNCA-luciferase knock-in, luminescence, 24 h; note: nearly all actives have a fitted effect of over 45% in size
KDM5B inh: KDM5B demethylase inhibition. Q9UGL1. KDM5B demethylase, FDH-coupled NADH fluorescence (FDH is formaldehyde dehydrogenase). Potency, µM (doses to about 57.7 µM), most hits filed as inhibitors. 220,000 tested, 2.6% active. AID 1347165; note: nearly all actives have a fitted effect of over 70% in size
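qHTS format, multiple compound concentrations. Buffer 50 mM HEPES pH 7.5/0.01% Tween-20; 200 nM KDM5BΔAP final; 10 min compound preincubation; substrate-mix levels 12.5 µM peptide, 25 µM α-KG, 0.25 mM NAD⁺; 30 min RT; ΔRFU.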
HEK293 viab: cell viability loss counter-screen. HEK-293-SNCA-luc viability, GF-AFC fluorescence, 24 h. 150,000 tested, 0.12% active. Potency, µM (series often up to 57.1 µM), actives largely listed as cytotoxic; note: nearly all actives have a fitted effect of over 30% in size
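HEK-293-SNCA-luc cells (1500/well) plated 24 h, then exposed 24 h to a dilution series; GF-AFC added 30 min at 37C, fluorescence 405/540 nm; normalised to medium-only and DMSO wells, Hill fit.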
IP6K1 inhibitor: IP6K1 kinase inhibition | Q92551 | IP6K1 kinase, ADP-Glo luminescence, 2 h; active compounds read low | activity change, % (series mostly up to about 58 µM) | 140,000 tested, 0.81% active | AID 1645851; in the data active = activity change below about -25%
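ADP-Glo luminescence measures ADP made by human IP6K1 during a 2 h RT reaction with ATP/IP6 (mix at 1.3 mM/130 uM); top library doses 57.5 and 19.1 uM final.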
Each line names hits and unclear results; the compound was inactive in the other large screens; ! = not active in a repeat. In the library only some 3% were active in any assay of this set; here they are far more common. Unless noted, calls come from the whole dose curve; as a rule, active = well fitted curve in the direction sought with a large enough effect; inconclusive = small, poorly fitted or top-dose-only effect, or another doubt; inactive = no such curve, though single readings can be large; an effect the other way counts as inactive or inconclusive.

O=C(NC1CCC1)C1CCCN(C2CCN(C3Cc4ccccc4C3)CC2)C1 (stereo unspecified)	none
O=C(NCCc1ccccc1)C1CC(=O)N(c2n[nH]c3cccc(F)c23)C1 (stereo unspecified)	none
COc1ccccc1C(=O)NCc1nnc2cc(-c3nc(C4CC4)no3)ccn12	KDM5B inh 28.2µM
CC(C)[C@H](CO)Nc1nc(Nc2cccc(Cl)c2)c2ncn(C(C)C)c2n1	HEK293 viab 24µM (no result: KDM5B inh, IP6K1 inhibitor)
CNc1nc2c(c(C(=O)N3CCCC3)n1)CN(C(=O)Cn1nccc1C)CC2	KDM5B inh 22µM
c1cc(-c2cc3c(ccn3Cc3ccncc3)c(N3CCOCC3)n2)c2cn[nH]c2c1	KDM5B inh 20µM
O=C(NC1CCCCC1)N1CCC(CCc2nc(C3CCOCC3)no2)CC1	none (no result: KDM5B inh)
Cc1nnc2n1CCC(NC(=O)c1ccc3cc[nH]c3c1)CC2 (stereo unspecified)	KDM5B inh 28µM
COc1cccc(-c2cc(C(=O)NCc3cccnc3)c3cnn(C)c3n2)c1	none (no result: SNCA expr inh, KDM5B inh, HEK293 viab)
N#CC1CCN(C(=O)C2CCN(c3nccc(Nc4ccccc4Cl)n3)CC2)CC1	none (no result: KDM5B inh)
Cn1c(CNC(=O)C2(Cc3ccccc3)CCCCC(=O)N2)nc2ccccc21 (stereo unspecified)	KDM5B inh 17.8µM
O=C(c1cc(-c2cc(Cl)cc(Cl)c2)c2cccn2n1)N1CCN(Cc2ccccc2)CC1	none (no result: KDM5B inh)
O=C1CC2CCN(C(=O)c3ccccc3)CC2CCN1 (stereo unspecified)	KDM5B inh 28µM
O=C(NCc1nnc2ccc(-c3ccc(F)cc3)nn12)c1cc(Cl)ccc1F	KDM5B inh 25µM
CCN1CCN(C(=O)c2ccc(-c3nnc4ccc(NC(=O)C5CCC5)cn34)cc2)CC1	KDM5B inh 20µM
COc1ccccc1-c1ccc(CN2CCCCC2C(=O)NCc2cccc(C(F)(F)F)c2)cc1 (stereo unspecified)	none (no result: SNCA expr inh, KDM5B inh, HEK293 viab)
CC(C)c1ccc(CN2CC(CNc3cccnc3)C3(C2)CN(c2ccccc2)C3)cc1 (stereo unspecified)	KDM5B inh inconclusive
CCCn1cc2c3c(cccc31)CN(C(=O)COc1ccccc1)CC2	KDM5B inh 31.6µM
CCOc1ccc(-c2nc(C3CC(=O)N(c4ccc(Cl)cc4)C3)no2)cc1 (stereo unspecified)	KDM5B inh 32µM
O=C(NCc1ccc(-c2cnc3c(Oc4ccccc4)nccn23)cc1)c1ccn[nH]1	KDM5B inh inconclusive
Cc1cc(CN(C)Cc2cn(-c3cccc(F)c3)nc2-c2ccc(C)o2)n[nH]1	KDM5B inh 25µM
O=C(NCc1ccc(C(F)(F)F)cc1)C1CCN(Cc2ccccc2-c2ccccc2F)CC1	none (no result: SNCA expr inh, KDM5B inh, HEK293 viab)
COc1ccccc1Nc1ccnc(N2CCC(N[S+](=O)([O-])c3ccccc3)CC2)n1	none (no result: KDM5B inh)
O=[S+]1([O-])CCN(Cc2ccc(-c3cnc4c(OCc5ccccc5)nccn34)cc2)CC1	KDM5B inh 22µM
C[S+](=O)([O-])N1CCC(Cn2ccc3c(N4CCOCC4)nc(-c4cccc5[nH]ccc45)cc32)CC1	SNCA expr inh inconclusive
CCOc1nccn2c(-c3ccc(CN4CCN(C(C)=O)CC4)cc3)cnc12	KDM5B inh inconclusive
CCOC(=O)[C@H]1C[C@]2(CCCCN(CCO)C2=O)N(C(=O)OCC(C)C)[C@H]1c1ccco1	none (no result: SNCA expr inh, KDM5B inh, HEK293 viab)
CC(=O)c1cccc(S(=O)(=O)NCCc2csc3nc(-c4ccc(F)cc4)nn23)c1	HEK293 viab 32µM
OC1CN(Cc2ccc(-c3cnc4c(OCc5ccccc5)nccn34)cc2)C1	KDM5B inh 32µM
O=C(c1ccncc1)N1CCc2nc3cc(-c4ccccc4Cl)[nH]n3c(=O)c2C1	SNCA expr inh 7.94µM, KDM5B inh 15.8µM
O=S(=O)(Nc1ncnc2sc3c(c12)CCC3)c1cc(F)ccc1F	none (no result: SNCA expr inh, HEK293 viab, IP6K1 inhibitor)
COCCNC(=O)c1ccc(-c2ccc(N3CCCCCC3)nc2)cc1	KDM5B inh inconclusive
Cc1ccc(-c2cc(C(=O)N3CCC(Cc4nncn4C(C)C)CC3)c3ccccc3n2)cc1C	SNCA expr inh inconclusive, KDM5B inh 28.2µM
Cc1ccc(OCc2nc(C3CN(C(=O)c4n[nH]c5ccccc45)C3)no2)cc1	KDM5B inh inconclusive
O=C(NCc1ccc(F)cc1)c1nc(-c2cccc(C(F)(F)F)c2)c2cnccn12	KDM5B inh 28.2µM
O=C(NCC1CC1)c1cc(-c2cccc(C(F)(F)F)c2)c2cccn2n1	SNCA expr inh inconclusive (no result: KDM5B inh)
